In PubChem BioAssay (NCI):
Compounds without any hit were thinned out: in the full panel of roughly 83,000, 20% have a hit.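 Negative percent growth values reflect cell death: -40 means 40% of the cells present at the start died, and -100 means all died.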 The source made the active and inactive calls. How the source made its calls: active means growth percent below 10; inactive means the rest.

What was measured:
Experiment in all cases: NCI-60 one-dose screen, 48 h (100 = growth as untreated, 0 = no growth, -100 = all killed)
Conditions in all cases: 10 µM
[1] = test system: SR leukemia
[2] = test system: RPMI-8226 leukemia
[3] = test system: OVCAR-8 ovarian
[4] = test system: OVCAR-5 ovarian
[5] = test system: OVCAR-4 ovarian
[6] = test system: SK-OV-3 ovarian
[7] = test system: IGROV1 ovarian
[8] = test system: OVCAR-3 ovarian
[9] = test system: HS 578T breast
[10] = test system: NCI/ADR-RES ovarian
[11] = test system: T-47D breast
[12] = test system: BT-549 breast
[13] = test system: MDA-MB-435 melanoma
[14] = test system: SW-620 colon
[15] = test system: MCF7 breast
[16] = test system: HCT-116 colon
[17] = test system: HCC-2998 colon
[18] = test system: KM12 colon

Measured: growth

COc1cc(C2=Nc3c/c(=C\c4c(O)[nH]c5ccc(Cl)cc45)ccc3=N2)cc(OC)c1OC
inactive: [2] 16.3% | [4] 79.6% | [6] 85.7% | [7] 49% | [8] 17.3% | [10] 52.2% | [11] 48.5% | [17] 66.3%
active: [1] -18% | [3] -71.4% | [5] -83.1% | [9] -43.3% | [12] -28.2% | [13] -65.7% | [14] -48.2% | [15] -41.8% | [16] -51.4% | [18] 5.27%

CCN(CC)CC(O)Cc1ccc(OC)cc1 (stereo unspecified)
inactive: [1] 104% | [2] 108% | [3] 110% | [4] 106% | [5] 113% | [6] 114% | [7] 122% | [8] 125% | [9] 107% | [10] 113% | [11] 104% | [12] 121% | [13] 102% | [14] 114% | [15] 111% | [16] 111% | [17] 111% | [18] 116%

CCOC(=O)Cn1nnc(-c2ccc(OCc3ccccc3F)cc2)n1
active: [13] -2.38%
inactive: [1] 35.4% | [2] 90.8% | [3] 101% | [4] 92.6% | [5] 86.4% | [6] 93.5% | [7] 87.9% | [8] 100% | [9] 81.2% | [10] 57% | [11] 72.6% | [12] 96.9% | [14] 83.3% | [15] 75.8% | [16] 80.1% | [17] 100% | [18] 75.6%

O=c1c2cccc3c(Nc4ccc(Br)cn4)ccc(c32)c2nc3ccccc3n12
active: [15] 4.15%
inactive: [1] 52.9% | [2] 56.2% | [3] 103% | [4] 90.7% | [5] 53.7% | [6] 94.3% | [7] 48.9% | [8] 94.1% | [9] 81.2% | [10] 93.5% | [11] 18.9% | [12] 84.4% | [13] 97% | [14] 94.8% | [16] 88.2% | [17] 74.8% | [18] 77.2%

O=C(Nc1ccc(CN2CCOCC2)cc1)c1ccc(-c2cc(Cl)ccc2Cl)o1
inactive: [3] 36% | [4] 72.1% | [5] 50.6% | [6] 81.5% | [7] 34% | [8] 70.9% | [9] 72.2% | [10] 46.9% | [11] 34.7% | [12] 102% | [16] 22.3%
active: [1] -12.9% | [2] -5.45% | [13] -10.5% | [14] -2.26% | [15] -34.1% | [17] -83.5% | [18] 8.82%

COc1cc(/C=C/C(=O)c2cc(-c3ccc(F)cc3)ccc2O)cc(OC)c1OC
inactive: [1] 49.9% | [3] 66.7% | [4] 97.5% | [5] 68.3% | [6] 89.5% | [7] 84.1% | [8] 82.4% | [9] 86% | [10] 72.1% | [11] 42.1% | [12] 88% | [13] 70.7% | [14] 80.9% | [15] 68.6% | [16] 60% | [17] 93.1% | [18] 86%
active: [2] 7.24%

COc1cccc(C2(C)Nc3ccccc3-c3nc4ccccc4n32)c1 (stereo unspecified)
inactive: [1] 87.7% | [2] 96.4% | [3] 105% | [4] 109% | [5] 112% | [6] 104% | [7] 101% | [8] 112% | [9] 112% | [10] 97% | [11] 98.5% | [12] 108% | [13] 104% | [14] 108% | [15] 103% | [16] 106% | [17] 106% | [18] 108%

CC1=CC2OC34COC3CC(OC(=O)C(F)(F)F)C4(C)C2(C)CC1 (stereo unspecified)
inactive: [1] 99.3% | [2] 101% | [3] 106% | [4] 101% | [5] 103% | [6] 102% | [7] 119% | [8] 118% | [9] 97.7% | [10] 105% | [11] 94.2% | [12] 95.9% | [13] 101% | [14] 103% | [15] 93.7% | [16] 96.6% | [17] 98.3% | [18] 105%

C#C[C@]1(O)CC[C@H]2[C@@H]3CC[C@H]4CC(F)(F)CC[C@]4(C)[C@H]3CC[C@@]21C
active: [1] 8.15%
inactive: [2] 80.1% | [3] 84.6% | [4] 88.5% | [5] 94.2% | [6] 60.8% | [7] 94.2% | [8] 93.9% | [9] 77.6% | [10] 92.2% | [11] 64.7% | [12] 58.6% | [13] 84% | [14] 87.9% | [15] 88.9% | [16] 76.6% | [17] 112% | [18] 87.2%

COc1cc(Cn2c(-c3ccccc3)cc3c2-c2oncc2CC3)cc(OC)c1
active: [1] 2.06% | [6] 0.474% | [7] 7.96% | [8] -47.1% | [9] -6.35% | [10] -19.5% | [12] 8.36% | [13] -39.5% | [16] 6.79%
inactive: [2] 34.8% | [3] 21.7% | [4] 42.6% | [5] 51.8% | [11] 45.8% | [14] 23.8% | [15] 14.1% | [17] 17.4% | [18] 10.2%

COc1cc(C)c2sc3ccccc3c(=O)c2c1NCCN(C)C
inactive: [2] 33.3% | [3] 40.5% | [4] 87% | [5] 72.8% | [6] 65.7% | [7] 29.3% | [8] 87.4% | [9] 58.6% | [10] 61.9% | [11] 78.4% | [12] 93.8% | [13] 12% | [14] 34.9% | [15] 22.2% | [16] 43% | [17] 28.9% | [18] 65%
active: [1] 3.64%

Cc1ccc2oc(=O)cc(/C(=C3/C=CC=N3)c3ccc[nH]3)c2c1
active: [1] -9.31% | [2] -16.9% | [3] -20.2% | [6] -16% | [8] -23.3% | [10] 0.0095% | [11] -1.91% | [12] -11.4% | [13] -24.8% | [15] 7.32% | [16] 1.45% | [17] -17% | [18] -17.6%
inactive: [4] 21.1% | [5] 28% | [7] 16.6% | [9] 12.9% | [14] 20.9%

NC1CCC(Nc2nc(NCc3cc(Cl)ccc3O)c3ncn(C4CCCC4)c3n2)CC1 (stereo unspecified)
active: [1] -15.9% | [2] -25.1% | [3] 8.24% | [5] -6.96% | [6] 2.6% | [7] 1.62% | [8] -20.2% | [9] -1.92% | [11] -28% | [12] -21.2% | [13] -43.9% | [14] 3.11% | [15] -58.9% | [16] -17.6% | [17] -39.5% | [18] 1.98%
inactive: [4] 17.3% | [10] 26.3%

Nc1nc(SCC#CCCl)c2[nH]cnc2n1
inactive: [1] 29.9% | [2] 36.2% | [3] 71.2% | [4] 90.8% | [5] 43.1% | [6] 49.6% | [7] 25.4% | [8] 54.5% | [9] 73.6% | [10] 67% | [11] 37.2% | [12] 44.8% | [13] 46.7% | [14] 40.8% | [15] 34.6% | [16] 39% | [17] 100% | [18] 60.6%

Oc1cc(O)c(Br)cc1Br
inactive: [1] 85.7% | [2] 99.4% | [3] 103% | [4] 107% | [5] 98.2% | [6] 107% | [7] 102% | [8] 110% | [9] 107% | [10] 105% | [11] 90.2% | [12] 93.8% | [13] 101% | [14] 105% | [15] 91.3% | [16] 97.3% | [17] 94.6% | [18] 101%

CCCCCCCOc1cccc(/C=C2/C(=O)N=C3SCCCN32)c1
inactive: [1] 47.9% | [2] 40.8% | [3] 71.6% | [4] 91.2% | [5] 63.1% | [6] 88% | [7] 79.9% | [8] 50.9% | [9] 91.4% | [10] 56.8% | [12] 51.3% | [13] 56.4% | [14] 76.6% | [15] 29.4% | [16] 39.9% | [17] 95.8% | [18] 75.2%
active: [11] 0.89%

c1ccc(OCCC[P+](c2ccccc2)(c2ccccc2)c2ccccc2)cc1
inactive: [4] 29% | [6] 19.6% | [7] 10.5% | [9] 43.3% | [10] 93.3% | [11] 13.3% | [12] 11% | [14] 18.9% | [17] 14.3%
active: [1] -21.2% | [2] -27.6% | [3] 7.15% | [5] 8.32% | [8] 7.59% | [13] 0.653% | [15] 4.3% | [16] 6.18% | [18] 6.18%
